Compounds with a hit are over-represented: about 1.6% of the library has one in this group of screens.
IMPase Li cell = membrane-permeable IMPase blocker, potentiated with lithium. CHO-M1 cells, IP1 TR-FRET (IP-One), carbachol + lithium. Potency, µM (highest dose often 59.4 µM), for inactives: at the top dose activity, negative = IMPase inhibition, hits mostly inhibitors. hit rate 0.35% among 210,000. AID 1457;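 further: IP1 builds up when IMPase is blocked and the TR-FRET signal falls; potency means the concentration at half of the fitted maximal effect; plate controls were basal vehicle for no effect and high inhibitor control for full effect; nearly all actives have a fitted effect of over 50% in size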
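Test compounds were applied to CHO-M1 cells previously cultured for 16–30 h at 2000 per well. A small lithium amount accompanied them; after 30 min at 37C, IP1 was quantified by TR-FRET.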
IMPase cell inh = membrane-permeable compound that blocks inositol monophosphatase; P97697; CHO-M1 cells, IP1 accumulation, HTRF TR-FRET ratio; inhibition (IP1 accumulation), % at 46.1 µM; 120,000 tested, under 10 active; active means well fitted curve in the direction sought with a large enough effect in the signal ratio, not every such curve was filed as active; inconclusive means small, poorly fitted or top-dose-only effect, or a change in a side signal; inactive means no such curve, though single readings can be large or run the other way; the % refers to the signal ratio;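 further: cells stimulated with carbachol in lithium chloride buffer; plate controls were DMSO basal wells for no effect and reference inhibitor wells for full effect; higher means more IMPase inhibition seen as more IP1 and lower FRET ratio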
Target sequence (P97697 whole entry, looked up): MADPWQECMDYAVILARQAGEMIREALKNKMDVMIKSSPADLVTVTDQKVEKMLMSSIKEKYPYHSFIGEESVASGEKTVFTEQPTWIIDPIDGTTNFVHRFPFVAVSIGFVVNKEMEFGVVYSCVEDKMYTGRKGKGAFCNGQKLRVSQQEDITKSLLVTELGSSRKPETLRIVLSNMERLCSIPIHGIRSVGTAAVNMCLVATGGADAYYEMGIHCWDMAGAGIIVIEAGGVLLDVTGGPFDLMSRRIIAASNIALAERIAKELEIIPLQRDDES
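Carbachol-driven Gq signalling in CHO-M1 cells (2000/well) generates IP1. Compounds that block IMPase raise IP1 and so reduce the FRET signal from Eu-anti-IP1 and d2-IP1 after a 10 min room-temperature lysis.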
LMNA splice mod = LMNA splicing modulation; HeLa LMNA splicing GFP/RFP minigene ratio, 48 h; Potency, µM (highest dose often 46.1 µM), for the others: at the top dose ratio change, negative = inhibition, most hits filed as inhibitors; hit rate 0.01% among 200,000; active means well fitted inhibition curve with a large enough effect in the signal ratio, with a control signal flat, not every such curve was filed as active; inconclusive means small, poorly fitted or top-dose-only effect, or effect the other way, or a change in a side signal; the % refers to the signal ratio; further: potency means the concentration at half of the fitted maximal effect; on the % scale 0 is the no-effect control and ±100 the full control effect
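S3 HeLa cells stably expressing lamin A-EGFP splicing minigene plus DsRed2, 600 cells/well, 48 h compound exposure at 37C. Laser-scanning cytometry; analysed as GFP (500-530 nm)/RFP (575-640 nm) total intensity ratio; 0.5% DMSO vehicle.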
HttQ103 aggreg = inhibitors of mutant huntingtin aggregate formation in PC12 cells; PC12 HttQ103-GFP aggregates, Acumen cytometry, 40 h; Potency, µM (doses to about 46.1 µM), inactives show at the top dose activity change, negative = inhibition, most hits filed as inhibitors; hit rate 1.1% among 220,000; further: potency means the concentration at half of the fitted maximal effect; on the % scale 0 is the no-effect control and ±100 the full control effect; nearly all actives have a fitted effect of over 60% in size
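Aggregates are detected as GFP objects 1–25 µm with signal 6 STDEV over background in lysates of induced PC12 cells. These carry Huntingtin exon 1 with 103 glutamines fused to GFP under an ecdysone promoter; compounds titrated.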
NPSR antag = antagonists of human neuropeptide S receptor cAMP signaling; CHO-NPSR cells, cAMP TR-FRET, antagonist mode; Potency, µM (series often up to 38.3 µM), without a hit: at the top dose activity change, negative = inhibition, most hits filed as inhibitors; hit rate 1% among 220,000; AID 1461; further: potency means the concentration at half of the fitted maximal effect; on the % scale 0 is the no-effect control and ±100 the full control effect; nearly all actives have a fitted effect of over 50% in size
Target sequence (Q6W5P4 whole entry, looked up): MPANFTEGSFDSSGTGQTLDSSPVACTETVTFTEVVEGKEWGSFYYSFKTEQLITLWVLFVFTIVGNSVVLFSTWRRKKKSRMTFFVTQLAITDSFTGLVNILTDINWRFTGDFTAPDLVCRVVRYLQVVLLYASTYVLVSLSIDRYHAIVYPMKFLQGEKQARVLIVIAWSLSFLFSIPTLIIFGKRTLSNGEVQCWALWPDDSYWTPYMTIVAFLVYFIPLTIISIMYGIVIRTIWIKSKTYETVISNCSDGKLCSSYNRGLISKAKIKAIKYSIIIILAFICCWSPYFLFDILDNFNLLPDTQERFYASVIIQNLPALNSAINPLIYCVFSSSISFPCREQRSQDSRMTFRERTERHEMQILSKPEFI
HTT ATP protect = cytoprotection in Huntington HTT-Q103 PC12 cell model; Potency, µM (top dose mostly 56.4 µM), inactives show cytoprotection (ATP increase), hits mostly activators; hit rate 0.14% among 230,000; PC12 HTT-Q103 induced, cytoprotection, ATP luminescence, 40 h; AID 1471; further: potency means the concentration at half of the fitted maximal effect; % of control where 0% means no effect; nearly all actives have a fitted effect of over 45% in size
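Compounds were screened for protection of PC12 cells against cell death after tebufenozide induction (100 nM final) of mutant Huntingtin exon 1 (Q103) fused to GFP.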
* = called active by the depositor; [ ] = dose if it differs, or a comment. Unless noted, the call rests on the fitted dose curve; in most records, active means well fitted curve in the direction sought with a large enough effect; inconclusive means small, poorly fitted or top-dose-only effect, or another doubt; inactive means no such curve, though single readings can be large; an effect the other way counts as inactive or inconclusive.

Results for c1ccc(-c2cc3c(ccc4nonc43)nn2)cc1 ?
IMPase Li cell: -6.8%[38.3 µM]; IMPase cell inh: 2.9; LMNA splice mod: 0.8%; HttQ103 aggreg: 7.8%; NPSR antag: 12.1%[46.1 µM]; HTT ATP protect: -7.4%

Results for Cc1ccc2oc(-c3ccccc3)c(O)c(=O)c2c1 ?
IMPase Li cell: 0.0%; IMPase cell inh: -10.4; HTT ATP protect: 23.6%[1.9 µM]

What do the screens show for `CS(=O)(=O)Nc1ccccc1C(=O)Nc1cc(Cl)cc(Cl)c1`?
IMPase Li cell: 17.6%[38.3 µM]; IMPase cell inh: -3.7; LMNA splice mod: -17.6%; HttQ103 aggreg: 8.91µM*; NPSR antag: -8.7%[46.1 µM]; HTT ATP protect: -56.7%[10 µM]

Results for O=C1c2cccc3c2[C@@H](CCC3)CN1[C@@H]1CN2CCC1CC2 ?
HttQ103 aggreg: -17.0%; HTT ATP protect: -37.3%

What do the screens show for `NC(=O)c1cc[n+](CC2=C(C(=O)O)N3C(=O)C(NC(=O)C(c4ccccc4)S(=O)(=O)[O-])C3SC2)cc1` (stereo not given)?
IMPase Li cell: 2.1%; HTT ATP protect: 22.4%

How did CC1=Nc2cc(Cl)ccc2Oc2ccccc21 do in these assays?
IMPase Li cell: 27.5%; HttQ103 aggreg: -5.0%; NPSR antag: 20.1%; HTT ATP protect: -39.2%

What do the screens show for `COc1ccc(-c2cn3c(C)c(C(=O)Nc4ccncc4)sc3n2)cc1`?
IMPase Li cell: 5.62µM*; IMPase cell inh: inconclusive; LMNA splice mod: -10.2%; HttQ103 aggreg: inconclusive; NPSR antag: inconclusive; HTT ATP protect: -29.4%

What do the screens show for `CC(NC(=O)Nc1nnc(C(F)(F)F)s1)(C(F)(F)F)C(F)(F)F`?
IMPase Li cell: 6.2%[38.3 µM]; IMPase cell inh: -8.3; LMNA splice mod: inconclusive; HttQ103 aggreg: 2.24µM*; NPSR antag: 10µM*; HTT ATP protect: -59.3%

How did CCC(C)n1c(=S)[nH]c2c(sc3ccc([N+](=O)[O-])cc32)c1=O (stereo not given) do in these assays?
IMPase Li cell: 2.6%; LMNA splice mod: inconclusive; HttQ103 aggreg: 10µM*; NPSR antag: -11.4%; HTT ATP protect: 18.4%[10 µM]

How did O=C(NNC(=S)Nc1cccc(Cl)c1)c1ccccc1OC(F)F do in these assays?
IMPase Li cell: 3.2%; LMNA splice mod: inconclusive; HttQ103 aggreg: 11.2µM*; NPSR antag: -4.1%

What do the screens show for `Cc1nn(C)c(C)c1CN(C)S(=O)(=O)c1ccc(F)cc1`?
IMPase Li cell: 8.7%; IMPase cell inh: 12.5; LMNA splice mod: inconclusive; HttQ103 aggreg: -29.7%; NPSR antag: -1.1%[46.1 µM]; HTT ATP protect: -12.9%[1.9 µM]

How did Cc1cccc(NC2=NC3(CCCCC3)N=C(N)N2)c1C do in these assays?
IMPase Li cell: 3.8%[38.3 µM]; IMPase cell inh: 11.1; LMNA splice mod: -11.4%; HttQ103 aggreg: -0.7%; NPSR antag: inconclusive; HTT ATP protect: -2.0%

What do the screens show for `N#CC1=C(c2ccccc2)/C(=C/c2ccccc2)OC1=O`?
IMPase Li cell: 43.1%[38.3 µM]; IMPase cell inh: 16.4; LMNA splice mod: inconclusive; HttQ103 aggreg: inconclusive; NPSR antag: 2.51µM*; HTT ATP protect: -53.7%

What do the screens show for `Cc1ccc(S(=O)(=O)NCc2ccncc2)cc1`?
IMPase Li cell: 31.8%[38.3 µM]; IMPase cell inh: -0.9; LMNA splice mod: inconclusive; HttQ103 aggreg: 3.55µM*; NPSR antag: 4.1%[46.1 µM]; HTT ATP protect: -6.4%

Results for COc1ccc(Nc2nc(N3CCCC3)c3ccccc3n2)cc1 ?
IMPase Li cell: 27.7%[38.3 µM]; IMPase cell inh: 23.2; LMNA splice mod: inconclusive; HttQ103 aggreg: inconclusive; NPSR antag: inconclusive; HTT ATP protect: -69.6%

What do the screens show for `Cc1ccccc1N(CC(=O)N/N=C/c1cc(C)n(-c2ccccc2C)c1C)S(C)(=O)=O`?
IMPase Li cell: 7.6%[38.3 µM]; IMPase cell inh: 8.1; LMNA splice mod: 12.4%; HttQ103 aggreg: 17.8µM*; NPSR antag: inconclusive; HTT ATP protect: -5.6%

Results for CCN1/C(=C/c2sc(-c3ccccc3C)c[n+]2C)Sc2ccccc21 ?
IMPase Li cell: 19.6%; HttQ103 aggreg: 2.24µM*; NPSR antag: -15.8%; HTT ATP protect: -130.1%

How did O=C1CCCc2nc(N3CCN(c4ccccc4)CC3)ncc21 do in these assays?
IMPase Li cell: 11.2µM*; IMPase cell inh: -7.6; LMNA splice mod: 8.7%; HttQ103 aggreg: 9.7%[9.22 µM]; NPSR antag: -30.5%[46.1 µM]; HTT ATP protect: 6.8%

What do the screens show for `COc1ccc2c(c1OC)C(Cc1ccccc1)N1CCc3cc4c(cc3C1C2)OCO4` (stereo not given)?
IMPase Li cell: 36.3%; IMPase cell inh: 10.6; HTT ATP protect: 10.1%[1.9 µM]

How did CSc1nc(N)nc(SCCS(=O)(=O)c2ccc(Cl)cc2)c1C#N do in these assays?
IMPase Li cell: 13.5%; IMPase cell inh: 14.1; LMNA splice mod: inconclusive; HttQ103 aggreg: 10µM*; NPSR antag: inconclusive; HTT ATP protect: -12.5%[0.074 µM]

How did CC(C)COC(=O)NCCOC(=O)Nc1cccc(Cl)c1 do in these assays?
IMPase Li cell: 28.6%[38.3 µM]; IMPase cell inh: 9.3; LMNA splice mod: inconclusive; HttQ103 aggreg: 10µM*; NPSR antag: -9.7%[46.1 µM]; HTT ATP protect: -13.2%[10 µM]

Results for COc1ccccc1NC(=S)N(Cc1ccc(C)cc1)Cc1ccccn1 ?
IMPase Li cell: 9.1%; HttQ103 aggreg: 25.1µM*; NPSR antag: -30.6%; HTT ATP protect: -35.4%

Results for O=C1CC(NC(=O)C(F)(F)F)c2cc3c(cc21)OCO3 (stereo not given) ?
IMPase Li cell: -7.4%; LMNA splice mod: inconclusive; HttQ103 aggreg: -3.0%; NPSR antag: 12.7%; HTT ATP protect: -1.4%[10 µM]

How did Cc1ccc(-n2c(-c3ccccc3)c[n+]3c2CCC3)cc1 do in these assays?
IMPase Li cell: 19.1%; HttQ103 aggreg: 8.91µM*; NPSR antag: 11.6%; HTT ATP protect: -37.0%

What do the screens show for `COc1cc2oc(=O)c(Br)c(C)c2c(OC)c1OC`?
IMPase Li cell: 12.6µM*; IMPase cell inh: inconclusive; LMNA splice mod: 3.5%; HttQ103 aggreg: -14.1%; NPSR antag: 21.8%[46.1 µM]; HTT ATP protect: -6.7%

Results for CN(C)c1ccc(/C=C/c2ccc3c4ccccc4ccc3[n+]2-c2ccccc2)cc1 ?
IMPase Li cell: 116.5%; LMNA splice mod: inconclusive; HttQ103 aggreg: 3.98µM*; NPSR antag: 10µM*; HTT ATP protect: -45.4%[10 µM]

Results for CCc1ccccc1N(C)C(=O)Nc1cn(CC(C)C)c(=O)c2ccccc12 ?
LMNA splice mod: -15.5%[46 µM]

How did COc1ccccc1N=Nc1nc(-c2ccccc2)c(-c2ccccc2)[nH]1 do in these assays?
IMPase Li cell: 2.2%; IMPase cell inh: -0.5; LMNA splice mod: inconclusive; HttQ103 aggreg: inconclusive; NPSR antag: 12.6µM*; HTT ATP protect: 18.2%[1.9 µM]

Results for COc1ccc(/C=C2/CCc3ccccc3C2=O)cc1CN1CCOCC1 ?
IMPase Li cell: 1.3%; LMNA splice mod: inconclusive; HttQ103 aggreg: 0.3%; NPSR antag: 10.1%

How did O=C(O)COc1cccc(-c2ocnc2-c2nc(-c3ccccc3)c(-c3ccccc3)o2)c1 do in these assays?
IMPase Li cell: -3.5%; IMPase cell inh: -7.1; HTT ATP protect: -0.8%
